Measurements: ChEMBL document CHEMBL3433997, “St. Jude Leishmania screening dataset” (2016)

Experiments:
Format in all cases: functional
[1] = target: Solute carrier family 2, facilitated glucose transporter member 1 (Homo sapiens) (UniProt P11166); test: ST_JUDE_LEISH: Cytotoxicity at 2uM final concentration against transgenic Leishmania Mexicana promastigotes LmGLUT1 that are glucose transport deficient and complemented with the human glucose transporter GLUT1. Activity is measured by DNA content using SYBR green in vitro
[2] = target: Hexose transporter 1 (Plasmodium falciparum) (UniProt O97467); test: ST_JUDE_LEISH: Cytotoxicity at 2uM final concentration against transgenic Leishmania Mexicana promastigotes LmPfHT that are glucose transport deficient and complemented with the Plasmodium falciparum hexose transporter. Activity is measured by DNA content using SYBR green in vitro
[3] = target: Glucose transporter (Leishmania mexicana) (UniProt O61059); test: ST_JUDE_LEISH: Cytotoxicity at 2uM final concentration against transgenic Leishmania Mexicana promastigotes LmGT2 that are glucose transport deficient and complemented with the L. Mexicana glucose transporter 2. Activity is measured by DNA content using SYBR green in vitro

Sequence of Solute carrier family 2, facilitated glucose transporter member 1 (Homo sapiens) (P11166 whole entry): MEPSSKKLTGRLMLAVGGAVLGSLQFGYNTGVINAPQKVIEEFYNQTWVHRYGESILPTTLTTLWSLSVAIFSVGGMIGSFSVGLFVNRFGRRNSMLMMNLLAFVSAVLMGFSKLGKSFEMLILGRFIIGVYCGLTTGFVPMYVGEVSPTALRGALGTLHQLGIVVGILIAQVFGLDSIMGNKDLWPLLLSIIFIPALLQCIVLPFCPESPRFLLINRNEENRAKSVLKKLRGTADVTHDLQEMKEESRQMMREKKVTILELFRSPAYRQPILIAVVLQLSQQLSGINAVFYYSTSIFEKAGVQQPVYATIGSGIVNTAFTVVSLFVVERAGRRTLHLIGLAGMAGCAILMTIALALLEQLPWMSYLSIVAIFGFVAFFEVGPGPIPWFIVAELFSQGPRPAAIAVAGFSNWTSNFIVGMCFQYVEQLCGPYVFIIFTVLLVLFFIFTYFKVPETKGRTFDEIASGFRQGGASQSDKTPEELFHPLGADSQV

Compound	inhibition [1]	inhibition [2]	inhibition [3]
C[C@H](NC(=O)C1CCCC1)C(=O)Nc1ccc(-c2ccc(-c3nc4cc(C(F)(F)F)ccc4[nH]3)cc2)cc1	2.17%	0.76%	-1.28%
CCn1c(-c2nonc2N)nc2cnc(Oc3cccc(NC(=O)c4ccc(OCCN(C(C)C)C(C)C)cc4)c3)cc21	15.1%	18.2%	5.45%
N#Cc1ccc(N/C(=N\c2cccc(Cl)c2Cl)NC2Cc3ccccc3C2)c(O)c1	2.33%	2.84%	3.97%
FC(F)(F)c1cccc(CCNc2nccc(NCc3ccc(Cl)cc3Cl)n2)c1	9.74%	6.08%	1.55%
O=C1CCCN1CCCNCc1cccc(-c2ccc(-c3nc4cc(C(F)(F)F)ccc4[nH]3)s2)c1	4.12%	3.19%	4.33%
Cn1nccc1C(=O)NCCNCc1ccc(-c2cccc(-c3nc4cc(C(F)(F)F)ccc4[nH]3)c2)cc1	0.63%	1.93%	2.51%
Oc1ccc(-c2nc(-c3ccc4oc5ccc(-c6[nH]c(-c7ccc(O)cc7)nc6-c6ccccc6)cc5c4c3)c(-c3ccccc3)[nH]2)cc1	-2.06%	-1.28%	-0.47%
OCCNc1nc(Nc2ccc(Cl)cc2)nc2ccccc12	6.17%	4.56%	1.54%
CCn1ncc2c(N3CCCC3=O)cc(C(=O)N[C@@H](Cc3ccccc3)[C@H](O)CNC(C)(C)c3cccc(OC)c3)cc21	2.35%	-0.95%	0.04%
COCC(C)n1c(SC(C)C(=O)Nc2cc([N+](=O)[O-])ccc2Cl)nc2ccccc2c1=O (stereo not drawn)	-1.22%	1.55%	-1.16%
Cc1cc(NCCC(=O)NCCOc2ccccc2)nc(Nc2ccccc2)n1	5.24%	4.64%	0.05%
COc1cccc(CN2Cc3ccccc3OC3(CCN(Cc4c[nH]c5cnccc45)CC3)C2)c1	-0.87%	-0.52%	0.59%
O=C(Nc1ccc(-c2ccccc2)cc1)Nc1cccc(Cn2cnc(N3CCCNCC3)cc2=O)c1	5.12%	4.17%	4.86%
Clc1cccc(C=NNc2nc(=Nc3ccccc3)[nH]c(=Nc3ccccc3)[nH]2)c1	8.44%	5.13%	3.05%
CC(C)CN(Cc1c(O)ccc2[nH]c(-c3ccc(F)cc3F)nc12)CC(C)C	11.1%	10.8%	5.69%
N#Cc1cccc(CN(Cc2ccc(Cl)c(Cl)c2)S(=O)(=O)c2cccc([N+](=O)[O-])c2)c1	2.24%	-0.37%	4.05%

Compound	inhibition [1]	inhibition [2]	inhibition [3]
C=CCc1cc(Cc2cnc(N)nc2N)c2ccc(C)nc2c1OC	8.65%	6.7%	5.13%
COC(=O)C(=C(C)C)N1C(=O)[C@@H](NC(=O)OCc2ccccc2)[C@H]1SS[C@@H]1[C@H](NC(=O)OCc2ccccc2)C(=O)N1C(C(=O)OC)=C(C)C	-2.06%	-0.42%	-1.05%
Brc1ccc(C=NNc2nc3ccccc3[nH]2)cc1	6.61%	4.26%	2.59%
Cc1cc2c(cc1C(F)(F)F)N(C(=O)Nc1cc(C(=O)NCCN(C)C)cc(C(F)(F)F)c1)CC2	4.3%	2.66%	3.69%
CC(=O)Nc1ccc2[nH]cc(C3CCN(CCC4CCN(C(=O)/C=C/c5ccc(Cl)c(Cl)c5)CC4)CC3)c2n1	0.57%	0.67%	-1.33%
O=C(CCCCCNC(=O)c1ccc(O)c(-c2ccc(Cl)c(Cl)c2)c1)NC1CCCCCC1	4.53%	3.51%	4.8%
COc1ccc(-n2nc(C)c3c2NC(=O)CC3c2ccccc2OCc2ccc(F)cc2)cc1 (stereo not drawn)	4.97%	4.4%	5.62%
CC(C)S(=O)(=O)N1CCN(Cc2ccc3c(c2)nc(NC(=O)c2ccsc2)n3C[C@H](O)c2ccccc2)CC1	2.63%	1%	-0.17%
O=C(Nc1ccc(Cl)c(Cl)c1)Nc1ccccc1N1CCNCC1	0.02%	0.2%	1.04%
OC(CNc1ccnc(Nc2ccccc2)n1)c1ccc(C(F)(F)F)cc1 (stereo not drawn)	5.97%	5.69%	1.23%
COc1ccccc1NS(=O)(=O)c1cc(C(=O)Nc2ccc(N3CCOCC3)c(S(=O)(=O)Nc3ccccc3Cl)c2)ccc1Cl	3.2%	2.83%	0.88%
COc1cc(C(C)C)ccc1N1CCN(CCCCNC(=O)c2ccc(NC(=O)c3ccc(Cl)cc3)cc2)CC1	4.1%	1.59%	2.26%
COc1ccc(OC)c(NC(=O)C2c3ccccc3C(=O)N(CC(C)C)C2c2cccs2)c1 (stereo not drawn)	-1.99%	-2.35%	-0.44%
CCNc1cc(C)nc(Nc2ccc(C)cc2)n1	25.8%	7.92%	5.86%
COc1ccc(Cc2c(Cl)nc3nc(N)nc(N)c3c2C)c(OC)c1OC	5.35%	12.4%	5.26%
